The results in this text go back to PubChem BioAssay (NCI).

Test systems include DU-145 prostate; K-562 leukemia; MALME-3M melanoma; MDA-MB-231 breast; RXF 393 renal; SF-268 CNS; SF-295 CNS; SF-539 CNS; UACC-257 melanoma; M14 melanoma; HCT-15 colon; HT29 colon; SNB-75 CNS; SNB-19 CNS; U251 CNS; PC-3 prostate; SK-MEL-5 melanoma; UACC-62 melanoma; LOX IMVI melanoma; SK-MEL-28 melanoma.
Assay in all cases: NCI-60 one-dose screen, 48 h (100 = growth as untreated, 0 = no growth, -100 = all killed)
Conditions in all cases: 10 µM unless noted

The panel holds about 83,000 compounds, 20% with a hit somewhere; the sample as a whole holds those more often.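 Step 1: grow cells in 96-well plates. Step 2: add test compound at a single concentration. Step 3: incubate 48 h. Step 4: record percent growth.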 Unmarked numbers belong to inactive results. Activity calls are given as the source filed them. The calls were made as follows: active = growth percent below 10; inactive = the rest.

Regarding `NS(=O)(=O)c1ccc(NC(=O)/C(=C\c2ccc(Cl)cc2Cl)NC(=O)c2ccccc2)cc1`, the growth with DU-145 prostate was 109%; in the assay with K-562 leukemia, 88.2%; in the assay with MALME-3M melanoma it was 93.2%; in the assay with MDA-MB-231 breast it was 105%; in the assay with RXF 393 renal it was 96%; in the assay with SF-268 CNS, 94.5%. Moreover, the growth with SF-295 CNS was 104%; with SF-539 CNS, 95.7%; with UACC-257 melanoma it was 102%; in the assay on M14 melanoma, 102%; with HCT-15 colon, 110%; in the assay on HT29 colon, 103%. Moreover, the growth was 81.4% with SNB-75 CNS; 95.6% in the assay with SNB-19 CNS; 97.1% in the assay with U251 CNS; 89.4% with PC-3 prostate; 90.2% in the assay on SK-MEL-5 melanoma; 74.9% in the assay on UACC-62 melanoma. Also, the growth was 96.2% in the assay on LOX IMVI melanoma and 110% with SK-MEL-28 melanoma.
Regarding `C=CN(C(=O)N1CCN(c2cc3c(cc2F)c(=O)c(C(=O)O)cn3C2CC2)CC1)c1nc(-c2ccc(OC)cc2)cs1`, the growth in the assay on DU-145 prostate is 30.9%; in the assay on K-562 leukemia it was 21.9%; in the assay on MALME-3M melanoma it was 42.7%; in the assay with MDA-MB-231 breast it was 22.1%; with RXF 393 renal, 20%; in the assay on SF-268 CNS, 29.6%. For the same molecule, the growth in the assay with SF-295 CNS is 11.8%; in the assay on SF-539 CNS, 25.8%; in the assay on UACC-257 melanoma, 26.9%; with M14 melanoma, 32.1%; in the assay on HCT-15 colon it was 13.6%; in the assay on HT29 colon, 15.4%. In addition, the growth was 23.6% with SNB-75 CNS; 19.2% in the assay with SNB-19 CNS; 13.4% in the assay on U251 CNS; 16.4% in the assay with PC-3 prostate; -7.22% (active) with SK-MEL-5 melanoma; 16.4% in the assay on UACC-62 melanoma. For the same molecule, the figures for the growth in the assay with LOX IMVI melanoma and in the assay with SK-MEL-28 melanoma were 1.92% (active) and 45.7%, respectively.
On to `COc1ccc(/C=C/c2c(C(=O)/C=C/c3ccccc3)c(C)nc3ccccc23)cc1`, for which the growth is 5.61% (active) with DU-145 prostate; 6.28% (active) with K-562 leukemia; 17.8% with MALME-3M melanoma; 31.3% in the assay on MDA-MB-231 breast; -23% (active) in the assay with RXF 393 renal; 45.3% in the assay on SF-268 CNS. In addition, the growth in the assay on SF-295 CNS was 22.1%; in the assay with SF-539 CNS, -39.5% (active); in the assay with UACC-257 melanoma it was 8.08% (active); in the assay with M14 melanoma, 15.3%; with HCT-15 colon, -26.2% (active); in the assay on HT29 colon, 1.64% (active). Besides, the growth with SNB-75 CNS is 29.4%; with SNB-19 CNS it was 16.3%; with U251 CNS, -59.9% (active); in the assay with PC-3 prostate, 26.9%; with SK-MEL-5 melanoma, 21.2%; in the assay with UACC-62 melanoma, 19.1%. The growth in the assay on LOX IMVI melanoma was -82.3% (active); in the assay with SK-MEL-28 melanoma, 18.7%.
As for `COc1ccccc1N(C(C)=O)C1=C(Cl)C(=O)c2ccccc2C1=O`, the growth with DU-145 prostate was 38.1%; in the assay with K-562 leukemia it was -13.2% (active); with MALME-3M melanoma it was 43.3%; in the assay on MDA-MB-231 breast it was 10.5%; in the assay with RXF 393 renal, -29.1% (active); in the assay with SF-268 CNS, 30.1%. The growth in the assay with SF-295 CNS is -36% (active); with SF-539 CNS it was -30.9% (active); in the assay on UACC-257 melanoma, -7.02% (active); in the assay on M14 melanoma, 11.7%; in the assay with HCT-15 colon, 4.27% (active); with HT29 colon, 6.98% (active). In addition, the growth with SNB-75 CNS is 24.8%; in the assay with SNB-19 CNS, 34%; in the assay with U251 CNS it was 8.36% (active); in the assay with PC-3 prostate it was 3.3% (active); with SK-MEL-5 melanoma, -69.9% (active); in the assay with UACC-62 melanoma, -35.3% (active). For the same molecule, the growth in the assay with LOX IMVI melanoma is 4.88% (active); with SK-MEL-28 melanoma it was 21.2%.
On to `O=C(CC(=O)Nc1cccc(C(=O)O)c1)Nc1cccc(C(=O)O)c1`, for which the growth in the assay on DU-145 prostate was 121%; in the assay with K-562 leukemia, 111%; in the assay with MALME-3M melanoma it was 104%; in the assay with MDA-MB-231 breast it was 104%; with RXF 393 renal, 111%; in the assay on SF-268 CNS, 104%. Besides, the growth is 106% with SF-295 CNS; 90.5% in the assay with SF-539 CNS; 97.7% in the assay with UACC-257 melanoma; 96.6% in the assay with M14 melanoma; 106% with HCT-15 colon; 97.6% in the assay on HT29 colon. The growth in the assay on SNB-75 CNS was 73.3%; in the assay on SNB-19 CNS it was 102%; in the assay on U251 CNS it was 104%; with PC-3 prostate, 92.5%; in the assay with SK-MEL-5 melanoma, 100%; in the assay with UACC-62 melanoma, 94.6%. Also, the growth is 103% with LOX IMVI melanoma and 100% with SK-MEL-28 melanoma.
Regarding `O=C(/C=C/c1ccc(Oc2ccc(Br)cc2)cc1)c1ccc(Br)cc1`, the growth in the assay on DU-145 prostate is 102%; in the assay with K-562 leukemia, 91.8%; in the assay on MALME-3M melanoma it was 98%; with MDA-MB-231 breast, 101%; with RXF 393 renal, 100%; in the assay on SF-268 CNS it was 101%. The growth was 100% in the assay with SF-295 CNS; 102% with SF-539 CNS; 98.1% in the assay with UACC-257 melanoma; 93.5% in the assay with M14 melanoma; 98.5% with HCT-15 colon; 100% in the assay with HT29 colon. In addition, the growth in the assay on SNB-75 CNS was 90.7%; with SNB-19 CNS, 97.6%; in the assay on U251 CNS, 95%; with PC-3 prostate it was 100%; in the assay with SK-MEL-5 melanoma it was 102%; in the assay with UACC-62 melanoma, 91.4%. For the same molecule, the growth with LOX IMVI melanoma was 96.2%; with SK-MEL-28 melanoma, 105%.
Turning to `COc1ccc2nc(Cl)c(/C=C3\CC(c4ccccc4)=NN(c4ccccc4)C3=O)cc2c1`, the growth with DU-145 prostate is 76.8%; in the assay on K-562 leukemia, 83.9%; in the assay with MALME-3M melanoma, 45.2%; in the assay with MDA-MB-231 breast, 51.7%; with RXF 393 renal it was 10.9%; in the assay with SF-268 CNS, 51.9%. The growth was 62.6% in the assay with SF-295 CNS; 13.1% in the assay on SF-539 CNS; 75.2% in the assay on UACC-257 melanoma; 94.1% in the assay with M14 melanoma; 84.5% in the assay with HCT-15 colon; 82.5% with HT29 colon. Besides, the growth in the assay with SNB-75 CNS was 19.8%; with SNB-19 CNS it was 20.3%; in the assay on U251 CNS, 55.6%; in the assay with PC-3 prostate, 66.1%; with SK-MEL-5 melanoma, 78.2%; in the assay with UACC-62 melanoma it was 71.8%. Moreover, the values for the growth in the assay with LOX IMVI melanoma and with SK-MEL-28 melanoma were 78.3% and 85.8%, respectively.
As for `N#Cc1cccc(C2C3=C(COC3=O)N(CCO)c3cc4c(cc32)OCO4)c1` (stereo not given), the growth is 37.3% with DU-145 prostate; 9.87% (active) in the assay with K-562 leukemia; 49.6% with MALME-3M melanoma; 59.4% in the assay on MDA-MB-231 breast; 41.5% in the assay on RXF 393 renal; 40.3% with SF-268 CNS. The growth is 4.98% (active) in the assay on SF-295 CNS; 8.85% (active) with SF-539 CNS; 55.3% in the assay on UACC-257 melanoma; 14.5% with M14 melanoma; 26.1% with HCT-15 colon; 6.62% (active) in the assay with HT29 colon. The growth was 13% in the assay on SNB-75 CNS; 32.9% in the assay with SNB-19 CNS; 21.7% with U251 CNS; 29.4% with PC-3 prostate; 29.6% in the assay with SK-MEL-5 melanoma; 43.4% in the assay with UACC-62 melanoma. Further, the growth is 35.9% in the assay with LOX IMVI melanoma and 55.2% with SK-MEL-28 melanoma.
